Experimental data published in PubChem BioAssay (Tox21).
Results filed as inconclusive are left out. Calls of active or inactive are those of the source. Unless noted, the call rests on the fitted dose curve.

Legend:
[1] = qHTS assay to identify small molecule antagonists of the estrogen related receptor signaling pathway with the pleiotropic PPARgamma coactivator (PGC) from Tox21 10K library - cell viability counter screen (AID 1224840; active means well fitted cell-killing curve with a large enough effect in the repeat runs, not every such curve was filed as active; further: nearly all actives have a fitted effect of over 40% in size)
In short: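 Following seeding of 2,000 PGC/ERR cells/well and 6 hours' incubation, test compounds were delivered in DMSO. The plates then sat 17.5 hours at 37 C before a fluorogenic live-cell protease reagent (CellTiter-Fluor) was read after 30 min.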

[2] = qHTS assay to identify small molecule antagonists of the estrogen related receptor signaling pathway with the pleiotropic PPARgamma coactivator (PGC) from Tox21 10K library (AID 1224841; call rule not given here; further: actives are mostly falling curves and most rising ones were filed inactive; nearly all actives have a fitted effect of over 50% in size)
In short: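 qHTS antagonist format: PGC/ERR cells, 2k/well, compound in DMSO by pin transfer after 6 h attachment, 18 h treatment at 37 C, One-Glo luminescence read at 30 min.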

[3] = qHTS assay to identify small molecule agonists of the hypoxia (HIF-1) signaling pathway - cell viability counter screen (AID 1224844); further: nearly all actives have a fitted effect of over 50% in size
In short: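 Cells (HRE-bla ME-180, 2,000 per well) sat 5 hrs at 37C, got compound for 17 hrs, were read for CCF4-AM FRET, and were finally lysed with CellTiter-Glo for a 30 min room-temperature luminescence read.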

[4] = qHTS assay to identify small molecule agonists of H2AX (AID 1224845; active means well fitted activation curve with a large enough effect in the signal ratio in the repeat runs, not every such curve was filed as active; the % refers to the signal ratio)
In short: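 Phospho-H2AX Ser139 measured by HTRF (ex 320 nm; em 665 and 620 nm) after 24 hr antibody incubation. Compounds, 15 concentrations, 0.76% DMSO, were applied to CHO-K1 cells for 3hr at 37C before lysis.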

[5] = qHTS assay to identify small molecule agonists of the hypoxia (HIF-1) signaling pathway (AID 1224846; active means well fitted activation curve with a large enough effect in the signal ratio in the repeat runs, not every such curve was filed as active; the % refers to the signal ratio)
In short: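 A low-serum medium (0.5% dialyzed FBS) holding 2,000 HRE-bla ME-180 cells per well is preincubated for 5 hrs, dosed with compounds by pintool, and kept a further 17 hrs at 37C, 5% CO2 before CCF4-AM FRET detection of beta-lactamase.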

[6] = qHTS assay to identify small molecule antagonists of the estrogen related receptor (ERR) signaling pathway from Tox21 library (AID 1224848; active means well fitted curve in the direction sought with a large enough effect in the repeat runs; an effect the other way counts as inactive or inconclusive; further: nearly all actives have a fitted effect of over 50% in size)
In short: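 Reading was by luminescence 30 min after ONE-Glo addition. Before that, ERR cells at 2,000 per well had rested 6 h at 37 C/5% CO2 and then received pin-tooled compounds in DMSO for 18 h at 37 C.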

[7] = qHTS assay to identify small molecule agonists of the estrogen related receptor (ERR) signaling pathway from Tox21 library (AID 1224849); details: ERR reporter cell line, ONE-Glo luciferase, 18 h; at 92.4 µM (top of the series) unless noted; further: nearly all actives have a fitted effect of over 15% in size
In short: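 Screening used an NTP-provided ERR luciferase cell line. Compounds in DMSO were added 6 h after seeding and left 18 h at 37 C before a 30 min ONE-Glo step and luminescence reading.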

[8] = qHTS assay to identify small molecule agonists of the estrogen related receptor signaling pathway with the pleiotropic PPARgamma coactivator (PGC) from Tox21 10K library (AID 1224842; active means well fitted curve in the direction sought with a large enough effect in the repeat runs; an effect the other way counts as inactive or inconclusive; further: nearly all actives have a fitted effect of over 15% in size)
In short: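 Luminescence from One-Glo (30 min, room temperature) measured after PGC/ERR cells had 18 h at 37 C with pinned compound (23 nL in DMSO). Cells had been seeded at 2,000 per well and pre-incubated 6 h.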

[9] = qHTS assay to identify small molecule agonists of H2AX - cell viability counter screen (AID 1224847);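 further: wild-type CHO-K1 cells; top concentration of the series differs between compounds; nearly all actives have a fitted effect of over 30% in size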
In short: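 CHO-K1 wt, 1000 cells/well, o/n 37C; cpds 15 conc, 3 h 37C, 0.76% DMSO; CellTiter-Glo, 30 min RT, luminescence.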

[10] = target: Thyrotropin receptor (Homo sapiens) (UniProt P16473); test: qHTS assay to identify small molecule agonists of the thyroid stimulating hormone receptor (TSHR) signaling pathway (AID 1224843); further: nearly all actives have a fitted effect of over 45% in size
Thyrotropin receptor (Homo sapiens), sequence (P16473 whole entry, looked up): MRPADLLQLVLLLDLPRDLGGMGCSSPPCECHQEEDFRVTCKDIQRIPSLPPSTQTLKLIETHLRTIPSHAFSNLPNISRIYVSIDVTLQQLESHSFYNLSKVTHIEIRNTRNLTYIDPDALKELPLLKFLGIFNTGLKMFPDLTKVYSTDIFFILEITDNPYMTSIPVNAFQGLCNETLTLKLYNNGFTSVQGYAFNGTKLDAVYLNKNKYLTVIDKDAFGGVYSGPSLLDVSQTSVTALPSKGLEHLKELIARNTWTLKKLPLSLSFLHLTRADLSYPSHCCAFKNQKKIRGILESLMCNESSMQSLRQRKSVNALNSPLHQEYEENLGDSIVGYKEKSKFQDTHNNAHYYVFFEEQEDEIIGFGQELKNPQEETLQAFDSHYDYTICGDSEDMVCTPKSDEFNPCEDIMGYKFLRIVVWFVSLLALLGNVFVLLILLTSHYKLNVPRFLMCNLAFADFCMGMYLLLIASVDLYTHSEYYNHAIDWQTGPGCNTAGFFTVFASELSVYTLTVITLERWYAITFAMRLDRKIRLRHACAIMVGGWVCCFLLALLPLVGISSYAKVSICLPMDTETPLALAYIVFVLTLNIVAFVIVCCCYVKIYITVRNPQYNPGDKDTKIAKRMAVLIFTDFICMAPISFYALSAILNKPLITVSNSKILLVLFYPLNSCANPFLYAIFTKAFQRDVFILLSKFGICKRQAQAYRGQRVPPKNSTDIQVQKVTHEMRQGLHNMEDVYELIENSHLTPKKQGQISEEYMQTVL
In short: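 HEK293 cells stably bearing the thyrotropin receptor were plated at 800 cells/well and challenged with compound (30 min, RT). Accumulated cAMP was quantified via cAMP-d2 competing for cryptate-tagged antibody.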
On the % scale 0 is the no-effect control and ±100 the full control effect.

CC(CC(=O)Cl)CC(C)(C)C (stereo not drawn)
inactive: outcome [1] | Potency [2] | outcome [3] | outcome [4] | outcome [5] | outcome [6] | activity change, positive = activation [7] 5.62%

CC(C)OCCO
inactive: outcome [1] | Potency [2] | Potency [8] | outcome [3] | outcome [4] | outcome [5] | outcome [9] | outcome [6] | activity change, positive = activation [7] 6.53%

O=S(=O)(O)c1cc(I)c(O)c2ncccc12
inactive: outcome [1] | Potency [2] | Potency [8] | Potency [10] | outcome [3] | outcome [5] | outcome [9] | outcome [6] | activity change, positive = activation [7] 2.69% [at 42.5 µM]

C[Si](C)(C)O[Si](O)(O)O
inactive: outcome [1] | Potency [2] | Potency [8] | outcome [3] | outcome [4] | outcome [5] | outcome [9] | outcome [6] | activity change, positive = activation [7] 4.29%

CC(C)C[P+](C)(CC(C)C)CC(C)C
inactive: outcome [1] | Potency [8] | Potency [10] | outcome [3] | outcome [4] | outcome [5] | outcome [6] | activity change, positive = activation [7] -12.2%

Nc1nc(Cl)cc(Cl)n1
inactive: outcome [1] | Potency [2] | Potency [8] | outcome [3] | outcome [4] | outcome [6] | activity change, positive = activation [7] -1.17%

CC(C)c1cc(C(C)C)cc(C(C)C)c1
inactive: outcome [1] | Potency [2] | Potency [8] | outcome [3] | outcome [4] | outcome [5] | outcome [9] | outcome [6] | activity change, positive = activation [7] 7.19%

CCCCCCCC(=O)N(C)C
inactive: outcome [1] | Potency [2] | Potency [8] | outcome [3] | outcome [4] | outcome [5] | outcome [9] | outcome [6] | activity change, positive = activation [7] 2.8%

CNC(=O)c1c(I)c(NC(C)=O)c(I)c(C(=O)O)c1I
inactive: outcome [1] | Potency [2] | Potency [8] | outcome [3] | outcome [4] | outcome [5] | outcome [6] | activity change, positive = activation [7] 2.26% [at 42.5 µM]

O=C(O)Cc1c(Cl)ccc(Cl)c1Cl
inactive: outcome [1] | Potency [2] | Potency [8] | Potency [10] | outcome [3] | outcome [5] | outcome [9] | outcome [6] | activity change, positive = activation [7] 6.33%

CN(C)c1cc(NC(=O)CNC(C)(C)C)c(O)c2c1C[C@H]1C[C@H]3[C@H](N(C)C)C(=O)C(C(N)=O)=C(O)[C@@]3(O)C(=O)C1=C2O
inactive: outcome [1] | Potency [2] | outcome [3] | outcome [5] | outcome [6] | activity change, positive = activation [7] 1.19% [at 42.5 µM]

CCCc1ncc(C(=O)O)s1
inactive: outcome [1] | Potency [2] | Potency [8] | outcome [3] | outcome [4] | outcome [9] | outcome [6] | activity change, positive = activation [7] 3.45% [at 42.5 µM]

O=c1[nH]c(=O)c2cn[nH]c2[nH]1
inactive: outcome [1] | Potency [2] | Potency [8] | outcome [3] | outcome [4] | activity change, positive = activation [7] -22.5%

CCO[Si](CC(C)C)(OCC)OCC
inactive: outcome [1] | Potency [2] | Potency [8] | outcome [3] | outcome [4] | outcome [9] | activity change, positive = activation [7] -27.2%

Cc1ccc(O)c(C(=O)c2ccccc2)c1
inactive: outcome [1] | Potency [2] | Potency [10] | outcome [3] | outcome [4] | outcome [5] | outcome [6] | activity change, positive = activation [7] -3.28%

Nc1cc(S(=O)(=O)O)ccc1O
inactive: outcome [1] | Potency [2] | Potency [8] | outcome [3] | outcome [5] | outcome [9] | outcome [6] | activity change, positive = activation [7] 6.11%

COc1ccc(Cl)cc1C
inactive: outcome [1] | Potency [2] | Potency [8] | outcome [3] | outcome [4] | outcome [5] | outcome [9] | outcome [6] | activity change, positive = activation [7] 7.2%

CC(C)(C)c1ccc(N)cc1
inactive: outcome [1] | Potency [2] | Potency [8] | outcome [3] | outcome [4] | outcome [5] | outcome [9] | outcome [6]

CO/N=C(\C(=O)O)c1csc(NC(=O)CCl)n1
inactive: outcome [1] | Potency [2] | Potency [8] | outcome [3] | outcome [4] | outcome [9] | outcome [6] | activity change, positive = activation [7] 4.95% [at 42.5 µM]

C=CC(=O)OCCOCCOCC
inactive: outcome [1] | Potency [2] | Potency [8] | outcome [3] | outcome [4] | outcome [5] | outcome [6]

Cc1cc(C)c(C)c(C)c1
inactive: outcome [1] | Potency [2] | Potency [8] | outcome [3] | outcome [4] | outcome [5] | outcome [9] | outcome [6] | activity change, positive = activation [7] 5.28%

CC(=O)c1ccc2ccc3ccccc3c2c1
inactive: outcome [1] | Potency [2] | Potency [8] | Potency [10] | outcome [3] | outcome [5] | outcome [6] | activity change, positive = activation [7] 8.72%

CC(C)(C)C(=O)CCc1ccc(Cl)cc1
inactive: outcome [1] | Potency [2] | Potency [8] | outcome [3] | outcome [4] | outcome [9] | outcome [6] | activity change, positive = activation [7] 2.37%

NNC(=O)CCCCC(=O)NN
inactive: outcome [1] | Potency [2] | Potency [8] | outcome [3] | outcome [4] | outcome [6] | activity change, positive = activation [7] 0.359%

C[C@@H](CN1CC(=O)NC(=O)C1)N1CC(=O)NC(=O)C1
inactive: outcome [1] | Potency [2] | Potency [8] | outcome [3] | outcome [4] | outcome [5] | outcome [9] | outcome [6] | activity change, positive = activation [7] 3.58% [at 42.5 µM]

CC(=O)c1c(C)cc(C(C)(C)C)cc1C
inactive: outcome [1] | Potency [2] | Potency [8] | outcome [3] | outcome [4] | outcome [5] | outcome [6] | activity change, positive = activation [7] -1.7%
